For test [1], the system named is Plasmodium falciparum Sir2 (PF13_0152, Sir2A). The test can be described thus: pfSir2 binders on small-molecule microarrays, primary screen, biochemical, small-molecule microarray, 635 nm fluorescence (AID 1098).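 Note: score merges spot fluorescence intensity with its signal-to-noise ratio.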 The settings on record: small-molecule microarray binding, fluorescence 635 nm; higher = more signal.
Test [2] can be described thus: small-molecule microarray binders of probe aDKK1, primary screen, biochemical, biotinylated probe, 635/667 nm fluorescence (AID 1099).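 Note: score merges 667nm spot fluorescence with signal to noise across triplicate slides.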 Particulars: higher = more signal.
Test [3] in a line: small-molecule microarray binders of probe aCHRDL2, primary screen, biochemical, biotinylated probe, 635/667 nm fluorescence (AID 1100). The settings on record: higher = more signal.
The nature of test [4]: splicing luciferase reporter signal modulators, primary screen, spliceosome inhibition project, cell-based, HEK293, splice +/- reporter (AID 1101).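 Note: HEK293 cells carrying a splicing-competent luciferase reporter gene; test concentration not given here.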 Particulars: luminescence, 24 h, higher = more signal, called active from +8 up or from −8 down. For orientation: In a reporter assay the amount or activity of a reporter protein is the signal.
In test [5] the target is Fibroblast growth factor 10 (Homo sapiens) (UniProt O15520). The experiment in a line: FGF10 binders on small-molecule microarrays, primary screen, biochemical, small-molecule microarray, 635 nm fluorescence (AID 1102). The settings on record: FGF10 binding, fluorescence 635 nm, higher = more signal.
Test [6] has as its system glycogen synthase kinase-3 (GSK3A per assay name; protocol says GSK3B). The test can be described thus: GSK3 binders on small-molecule microarrays, primary screen, biochemical, small-molecule microarray, 635 nm fluorescence, GSK3A (AID 1103). Note: the record names both GSK3A and GSK3B. Particulars: small-molecule microarray binding, fluorescence 635 nm; higher = more signal.
Test [7] has as its target Epidermal growth factor receptor (Homo sapiens) (UniProt P00533). The test can be described thus: EGFR binders on small-molecule microarrays, primary screen, biochemical, small-molecule microarray, 635 nm fluorescence (AID 1104).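 Note: score merges 667 nm emission intensity with spot signal to noise over triplicate slides.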 Particulars: EGFR binding, higher = more signal.
Test [8] deals with Follistatin-related protein 3 (Homo sapiens) (UniProt O95633). The test can be described thus: FSTL3 binders on small-molecule microarrays, primary screen, biochemical, small-molecule microarray, 635 nm fluorescence (AID 1105).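 Note: score merges emission near 667 nm and signal to noise per printed spot across three slides.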 The settings on record: FSTL3 binding, higher = more signal.
Test [9] addresses Dickkopf-related protein 1 (Homo sapiens) (UniProt O94907). The experiment in a line: DKK1 binders on small-molecule microarrays, primary screen, biochemical, small-molecule microarray, 635 nm fluorescence scan (AID 1106).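 Note: score merges emission near 667 nm with signal to noise over three replicate slides.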 Particulars: DKK1 binding, higher = more signal.
For test [10], the system named is Inhibin beta A chain (activin A). The test can be described thus: INHBA (activin A) binders on microarrays, primary screen, biochemical, small-molecule microarray, 635 nm fluorescence scan (AID 1107).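 Note: mouse activin A protein probed at 4.33 µg/mL on printed slides; score merges bound-protein fluorescence near 667 nm with spot signal-to-noise.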 Particulars: small-molecule microarray binding, higher = more signal.
The test system of test [11] is Human papillomavirus type 1a protein E7 (residues 44-93). The experiment in a line: HPV1a E7 fragment binders on microarrays, primary screen, biochemical, small-molecule microarray, residues 44-93, 635 nm fluorescence (AID 1108).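 Note: E7 fragment applied at 1 µg/mL in TBST for 1 h at 4 C; score combines spot fluorescence with its signal to noise ratio.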 The settings on record: small-molecule microarray binding, fluorescence 635 nm; higher = more signal.
Test [12] in a line: modulators of HCV replicon luciferase signal, primary screen, HCV replication inhibitor project, Huh7 cells, luciferase reporter (AID 1109).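 Note: huh7 hepatoma cells harbouring a luciferase neomycin HCV replicon reporter; luciferase luminescence as measure of HCV replicon replication; test concentration not given here.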 The settings on record: 48 h, higher = more signal. On the technique in general: A replicon is a self-replicating genome or part of one, used to study replication in cells.
Test [13] has as its target Left-right determination factor 2 (Homo sapiens) (UniProt O00292). The test can be described thus: LEFTY2 binders on small-molecule microarrays, primary screen, biochemical, small-molecule microarray, 635 nm fluorescence scan (AID 1110). Particulars: LEFTY2 binding, higher = more signal.
Test [14] addresses Calmodulin-1 (Homo sapiens) (UniProt P0DP23). The experiment in a line: CALM1 binders on microarrays, EGTA buffer, profiling panel, biochemical, small-molecule microarray, Cy5-labelled CALM1 (AID 1111).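 Note: labelled calmodulin applied in Tris saline Tween buffer holding calcium plus EGTA and DTT.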 Particulars: Cy5-CALM1 binding fluorescence, higher = more signal.
Test [15] has the same target. The experiment in a line: calcium-bound CALM1 binders on microarrays, profiling panel, artefact control for SMM control-protein annotation, biochemical, small-molecule microarray, Cy5-labelled CALM1, plus calcium (AID 1112).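 Note: score merges spot fluorescence with signal to noise from triplicate slides.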 Particulars: Cy5-CALM1 binding fluorescence, higher = more signal.
Test [16] in a line: small-molecule microarray binders of probe aWnt5a, primary screen, biochemical, biotinylated probe, 635/667 nm fluorescence (AID 1113).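 Note: score merges 667 nm fluorescence intensity with signal-to-noise per printed feature.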 The settings on record: higher = more signal.
Test [17] can be described thus: small-molecule microarray binders of probe aShh, primary screen, biochemical, biotinylated probe, 635/667 nm fluorescence (AID 1114).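 Note: probe is biotin-labelled aShh protein from a stem cell growth factor screen; measures binding of labelled protein to compounds printed on the slide; score merges feature fluorescence at 667 nm with signal-to-noise.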 Particulars: higher = more signal.
A short description of test [18]: small-molecule microarray binders of probe aNog, primary screen, biochemical, biotinylated probe, 635/667 nm fluorescence (AID 1115).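 Note: probe is biotinylated aNog protein used at 0.15 µg/mL for 1 h at 4 C; z-score combines 667 nm fluorescence of each spot with its signal to noise.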 The settings on record: higher = more signal.
Test [19] addresses Torsin-1A-interacting protein 1 (Homo sapiens) (UniProt Q5JTV8). The experiment in a line: LAP1 binders from COS7 cell lysate, primary screen, small-molecule microarray, 635/667 nm fluorescence (AID 1116). Particulars: COS7-hLAP1 lysate binding, 635 nm fluorescence, higher = more signal.
The target in test [20] is Alpha-bungarotoxin (Bungarus multicinctus) (UniProt P60615). The test can be described thus: alpha-bungarotoxin binders on microarray, profiling panel, artefact control for SMM control protein annotation, biochemical, small-molecule microarray, Alexa647 label, 635/667 nm fluorescence (AID 1117). Particulars: alpha-BTX-A647 binding fluorescence, higher = more signal.

Results on six compounds are retold here after PubChem BioAssay.

Calls of active or inactive are those of the source.

Torsin-1A-interacting protein 1 (Homo sapiens), sequence (Q5JTV8 whole entry, looked up): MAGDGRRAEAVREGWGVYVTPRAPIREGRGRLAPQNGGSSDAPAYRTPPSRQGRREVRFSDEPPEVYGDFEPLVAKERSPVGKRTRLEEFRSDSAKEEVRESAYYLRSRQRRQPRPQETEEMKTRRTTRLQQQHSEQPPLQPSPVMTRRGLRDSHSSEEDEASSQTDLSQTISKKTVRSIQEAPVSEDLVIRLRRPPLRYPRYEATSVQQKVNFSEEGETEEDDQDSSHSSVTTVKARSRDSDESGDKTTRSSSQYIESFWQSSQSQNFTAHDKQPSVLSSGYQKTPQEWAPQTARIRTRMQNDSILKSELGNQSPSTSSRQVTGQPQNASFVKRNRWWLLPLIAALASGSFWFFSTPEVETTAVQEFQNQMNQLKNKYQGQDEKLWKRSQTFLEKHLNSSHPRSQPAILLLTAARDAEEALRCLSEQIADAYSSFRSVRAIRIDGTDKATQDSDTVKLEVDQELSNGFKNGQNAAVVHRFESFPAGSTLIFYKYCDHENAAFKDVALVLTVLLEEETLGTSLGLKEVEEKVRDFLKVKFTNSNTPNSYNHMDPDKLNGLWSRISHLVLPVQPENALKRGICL
Alpha-bungarotoxin (Bungarus multicinctus), sequence (P60615 whole entry, looked up): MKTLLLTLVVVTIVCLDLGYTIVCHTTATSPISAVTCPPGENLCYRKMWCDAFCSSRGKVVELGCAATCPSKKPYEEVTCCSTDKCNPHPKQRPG
Dickkopf-related protein 1 (Homo sapiens), sequence (O94907 whole entry, looked up): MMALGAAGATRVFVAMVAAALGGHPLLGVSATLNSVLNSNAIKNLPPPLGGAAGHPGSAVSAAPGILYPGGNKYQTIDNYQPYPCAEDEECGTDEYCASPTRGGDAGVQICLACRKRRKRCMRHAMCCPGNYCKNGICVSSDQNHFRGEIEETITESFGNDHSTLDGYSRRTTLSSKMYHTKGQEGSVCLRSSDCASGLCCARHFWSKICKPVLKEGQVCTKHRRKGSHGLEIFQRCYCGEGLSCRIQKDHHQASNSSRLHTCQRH
Epidermal growth factor receptor (Homo sapiens), sequence (P00533 whole entry, looked up): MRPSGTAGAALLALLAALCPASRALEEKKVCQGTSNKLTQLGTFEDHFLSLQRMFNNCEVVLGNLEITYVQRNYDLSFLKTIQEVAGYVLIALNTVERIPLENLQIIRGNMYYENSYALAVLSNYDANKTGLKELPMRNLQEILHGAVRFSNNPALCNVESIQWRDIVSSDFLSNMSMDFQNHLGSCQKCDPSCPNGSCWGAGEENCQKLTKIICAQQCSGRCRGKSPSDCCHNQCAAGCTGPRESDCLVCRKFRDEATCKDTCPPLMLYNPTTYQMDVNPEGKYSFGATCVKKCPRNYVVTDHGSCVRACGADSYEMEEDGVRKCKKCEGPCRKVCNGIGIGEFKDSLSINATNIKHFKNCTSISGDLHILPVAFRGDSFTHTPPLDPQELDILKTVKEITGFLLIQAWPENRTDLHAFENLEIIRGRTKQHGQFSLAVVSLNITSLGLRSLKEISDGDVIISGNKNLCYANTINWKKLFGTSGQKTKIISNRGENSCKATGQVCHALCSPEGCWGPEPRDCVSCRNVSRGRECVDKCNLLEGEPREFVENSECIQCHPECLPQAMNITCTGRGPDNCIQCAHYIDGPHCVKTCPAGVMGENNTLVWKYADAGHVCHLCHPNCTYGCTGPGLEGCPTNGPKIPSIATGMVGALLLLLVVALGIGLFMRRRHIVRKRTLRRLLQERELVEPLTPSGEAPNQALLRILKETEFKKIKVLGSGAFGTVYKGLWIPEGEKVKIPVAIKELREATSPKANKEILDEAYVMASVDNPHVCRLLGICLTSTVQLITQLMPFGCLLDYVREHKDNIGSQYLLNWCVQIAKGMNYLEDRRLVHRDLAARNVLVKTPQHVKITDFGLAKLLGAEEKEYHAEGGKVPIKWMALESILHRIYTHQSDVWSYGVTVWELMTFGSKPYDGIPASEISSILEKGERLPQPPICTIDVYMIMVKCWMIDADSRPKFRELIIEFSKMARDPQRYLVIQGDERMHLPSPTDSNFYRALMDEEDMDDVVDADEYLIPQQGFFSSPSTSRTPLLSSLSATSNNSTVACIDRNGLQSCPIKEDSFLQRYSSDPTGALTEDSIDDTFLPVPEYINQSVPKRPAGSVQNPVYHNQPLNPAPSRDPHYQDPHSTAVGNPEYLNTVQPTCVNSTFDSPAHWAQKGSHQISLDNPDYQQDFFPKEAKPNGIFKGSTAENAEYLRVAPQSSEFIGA
Left-right determination factor 2 (Homo sapiens), sequence (O00292 whole entry, looked up): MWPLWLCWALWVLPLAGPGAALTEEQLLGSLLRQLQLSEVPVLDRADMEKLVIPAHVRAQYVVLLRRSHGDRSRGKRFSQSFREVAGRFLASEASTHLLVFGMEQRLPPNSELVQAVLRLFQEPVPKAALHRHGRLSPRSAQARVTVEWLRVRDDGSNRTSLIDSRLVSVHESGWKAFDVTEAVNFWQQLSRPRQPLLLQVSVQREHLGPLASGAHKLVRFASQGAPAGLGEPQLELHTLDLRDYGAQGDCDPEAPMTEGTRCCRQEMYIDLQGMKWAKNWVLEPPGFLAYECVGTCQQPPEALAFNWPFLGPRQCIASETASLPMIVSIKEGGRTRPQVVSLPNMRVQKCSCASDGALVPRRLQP
Follistatin-related protein 3 (Homo sapiens), sequence (O95633 whole entry, looked up): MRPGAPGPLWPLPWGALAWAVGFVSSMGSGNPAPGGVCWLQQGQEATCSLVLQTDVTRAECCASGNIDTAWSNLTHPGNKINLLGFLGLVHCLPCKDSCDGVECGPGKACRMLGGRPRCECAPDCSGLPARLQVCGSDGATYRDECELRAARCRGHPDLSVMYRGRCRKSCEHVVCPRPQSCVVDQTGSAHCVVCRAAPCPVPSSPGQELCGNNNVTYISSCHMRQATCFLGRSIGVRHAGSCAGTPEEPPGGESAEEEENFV
Fibroblast growth factor 10 (Homo sapiens), sequence (O15520 whole entry, looked up): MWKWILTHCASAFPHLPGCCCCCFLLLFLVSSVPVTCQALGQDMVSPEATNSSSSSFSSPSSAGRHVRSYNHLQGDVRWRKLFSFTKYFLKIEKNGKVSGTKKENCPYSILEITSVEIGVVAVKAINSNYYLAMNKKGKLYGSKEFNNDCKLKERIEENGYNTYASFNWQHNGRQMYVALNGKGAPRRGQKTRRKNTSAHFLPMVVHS

Turning to `Cc1ccc(S[C@]2(C(=O)NC(C)C)CC(=O)N(C3CCCCC3)[C@@H]2c2ccc(CO)cc2I)cc1`, the composite z-score was 1.16 in test [1]; 0.763 in test [2]; 0.547 in test [3]; 0.612 in [5]; 0.621 in [6]; -0.242 in [7]. In addition, the composite z-score is 1.19 in test [8]; 0.205 in [9]; 0.0441 in [10]; 1.44 in test [11]; -0.0068 in test [13]; 0.679 in test [14]. Further, the composite z-score was -0.558 in [15]; -0.0721 in test [16]; -0.0035 in test [17]; 0.313 in test [18]; 0.208 in [19]; 1.52 in [20]. Besides, the z-score was -0.504 (inactive) in test [4] and -2.93 in [12].
For `C=CCC(OC(C)=O)[C@@H]1[C@@H](N(Cc2ccc(-c3cccc(C(F)(F)F)c3)o2)C(=O)c2ccc(-c3ccccc3)cc2)c2cc(OCCCO)ccc2N1C(=O)c1ccc2ccccc2c1` (stereo not given in full), the composite z-score was 0.194 in [1]; -0.151 in test [2]; 0.397 in test [3]; 0.225 in test [5]; 0.099 in test [6]; 0.1 in test [7]. The composite z-score was 0.695 in test [8]; 0.15 in test [9]; 1.22 in [10]; -0.701 in test [11]; 0.27 in [13]; 0.0114 in test [14]. The composite z-score is 0.255 in test [15]; -0.119 in test [16]; 0.0121 in [17]; -0.399 in test [18]; 0.33 in test [19]; 0.0035 in [20]. Besides, the z-score in [4] was 0.697 (inactive); in [12] it was -0.514.
With `CC(C)(C)N1CC=CC23O[C@@H]4/C=C\CCCOC(=O)C4[C@H]2C(=O)N(CCCCCO)[C@@H]3C1=O` (stereo not given in full), the composite z-score in [1] is 1.58; in [2], -0.3; in test [3], 0.149; in test [5], -0.943; in test [6], -0.581; in test [7] it was -1.43. The composite z-score is -1.63 in [8]; -0.473 in [9]; -1.11 in test [10]; -0.267 in [11]; -1.48 in test [13]; -0.677 in [14]. The composite z-score was -0.893 in [15]; -0.213 in test [16]; 0.074 in [17]; -0.122 in [18]; -0.286 in test [19]; -0.954 in test [20]. Further, the z-score in [4] is -0.464 (inactive); in test [12] it was -0.887.
Regarding `C=C(COC)C(=O)CC[C@@H](OC(C)=O)c1ccccc1OCCO`, the composite z-score in [1] was 1.29; in test [2], -0.232; in [3] it was 0.313; in test [5], 1.53; in test [6] it was -0.0163; in test [7] it was -0.0143. The composite z-score was 0.209 in [8]; -0.306 in test [9]; 1.38 in [10]; 0.0358 in test [11]; 0.325 in test [13]; -0.85 in [14]. Besides, the composite z-score in [15] is -0.976; in test [16], -0.175; in test [17], -0.0626; in test [18] it was 0.493; in [19], 1.28; in [20], 0.0746. Also, the z-score in test [4] was 1.34 (inactive); in test [12], -2.72.
Regarding `O=C1OCCC=C[C@H]2OC34C=CCN(c5ccc6ccccc6c5)C(=O)[C@H]3N(CCO)C(=O)[C@@H]4C12` (stereo not given in full), the composite z-score in test [1] is 1.89; in [2] it was -0.886; in test [3], -0.465; in test [5], -0.0326; in test [6], -0.327; in test [7] it was -0.405. For the same compound, the composite z-score in test [8] was -0.114; in [9], -0.951; in [10], -0.666; in test [11] it was -0.988; in test [13], -0.277; in [14] it was -0.237. Besides, the composite z-score in test [15] was -0.419; in [16], -0.219; in [17], -0.383; in [18], -0.453; in test [19], 0.468; in test [20], 0.0797. For the same compound, the results for the z-score in test [4] and in [12] were -0.502 (inactive) and -0.07, respectively.
As to `C[C@]1(C(=O)O)c2ccccc2C(=O)N(Cc2cc(F)cc(C(F)(F)F)c2)[C@H]1c1ccc(CO)cc1`, the composite z-score in test [1] was 1.64; in test [2] it was -0.0944; in test [3] it was 0.249; in [5], 0.139; in [6], -0.429; in test [7] it was 0.213. In addition, the composite z-score in [8] was 0.0304; in [9] it was -0.336; in [10] it was 0.561; in test [11], 0.156; in test [13], 0.324; in [14] it was -0.16. Also, the composite z-score in test [15] was -0.348; in test [16], 0.0044; in test [17], -0.0035; in test [18], -0.0446; in test [19], -0.0131; in test [20] it was -0.408. Moreover, the z-score was 0.395 (inactive) in test [4] and 0.475 in test [12].
